Results taken from PubChem BioAssay (NCATS).
Values joined by “and” are separate entries in the source; they are usually repeats but may differ in a detail not shown here. Identical values can stand only once. Values without a mark were called inactive. A call without a number means that no potency is given here. Active and inactive are the calls of the source. Unless noted, calls follow the shape of the full dose curve.

How the values were obtained:
[1] = biological target: Cytochrome P450 3A4 (Homo sapiens) (UniProt P08684); experiment: qHTS Assay for Activators of Cytochrome P450 3A4 (AID 885; active = well fitted activation curve with a large enough effect; inconclusive = small, poorly fitted or top-dose-only effect; inactive = no such curve, though single readings can be large or run the other way; also: nearly all actives have a fitted effect of over 65% in size)
How it was run: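 20nM CYP3A4 + 25uM Luciferin-PPXE (=KM), 200mM KPO4; cpd 10 min RT; NADPH regen, 60 min RT; stop w/ detection buffer, 20 min; luminescence. Normalized to 57 uM ketoconazole.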

[2] = biological target: Estrogen receptor (Homo sapiens) (UniProt P03372); experiment: qHTS assay for small molecule antagonists of estrogen receptor alpha signaling (AID 588513; active = well fitted curve in the direction sought with a large enough effect in the signal ratio, with a control signal flat, not every such curve was filed as active; inconclusive = small, poorly fitted or top-dose-only effect, or effect the other way, or a change in a side signal; inactive = no such curve, though single readings can be large or run the other way; the % refers to the signal ratio; also: potency is read from the fitted curve at half-maximal effect)
How it was run: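 ER-alpha-UAS-bla GripTite HEK 293 cells in medium with 2% charcoal/dextran-treated FBS were preincubated 4 h at 37 C, dosed with compound (1:2 titration), stimulated with 0.5nM 17-beta-estradiol for 18 h, then read by CCF4 beta-lactamase fluorescence.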

[3] = qHTS assay to identify small molecules that stimulate interleukin-8 (IL-8) secretion (AID 651758; active = well fitted activation curve with a large enough effect in the signal ratio; inconclusive = small, poorly fitted or top-dose-only effect, or effect the other way, or a change in a side signal; the % refers to the signal ratio)
How it was run: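 THP-1 cells (2000/well) exposed to compound 16 h at 37 C; secreted IL-8 then detected by HTRF with cryptate- and XL665-labelled anti-IL-8 antibody pair after 1-3 h at room temperature.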

[4] = biological target: Bile acid receptor (Homo sapiens) (UniProt Q96RI1); experiment: qHTS assay for small molecule antagonists of farnesoid X receptor signaling (AID 588526)
How it was run: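 Antagonist mode: titrated compounds tested against chenodeoxycholic acid stimulation (normalized to 50 uM CDCA and DMSO) in GeneBLAzer HEK293T cells for 16 h. Beta-lactamase read by CCF4 fluorescence; IC50 from Hill fits.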

[5] = biological target: Androgen receptor (Homo sapiens) (UniProt P10275); experiment: qHTS assay for small molecule agonists of androgen receptor signaling (AID 588515; active = well fitted curve in the direction sought with a large enough effect in the signal ratio, with a control signal flat; inconclusive = small, poorly fitted or top-dose-only effect, or effect the other way, or a change in a side signal; inactive = no such curve, though single readings can be large or run the other way; the % refers to the signal ratio); conditions: AR-UAS-bla HEK293, beta-lactamase ratio, agonist 16 h; stronger effect = higher value
How it was run: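 EC50 and efficacy came from Hill fits of titrations (up to 92 uM) normalized to 30 nM R1881 as 100% and DMSO as 0%. Compound exposure was 16 h at 37 C on AR-UAS-bla HEK293 cells, with a 405/460/530 nm CCF4 fluorescence read.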

[6] = biological target: Androgen receptor (Homo sapiens) (UniProt P10275); experiment: qHTS assay for small molecule antagonists of androgen receptor signaling (AID 588516; active = well fitted curve in the direction sought with a large enough effect in the signal ratio, with a control signal flat, not every such curve was filed as active; inconclusive = small, poorly fitted or top-dose-only effect, or effect the other way, or a change in a side signal; inactive = no such curve, though single readings can be large or run the other way; the % refers to the signal ratio)
How it was run: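 AR-UAS-bla-GripTite HEK 293 cells (2000/well, 5 h at 37 C) received compound titrations, then R1881 at 10 nM final; after 16 h at 37 C, CCF4 dye 2 h RT, beta-lactamase fluorescence read; IC50 from Hill fits.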

Bile acid receptor (Homo sapiens), sequence (Q96RI1 whole entry, looked up): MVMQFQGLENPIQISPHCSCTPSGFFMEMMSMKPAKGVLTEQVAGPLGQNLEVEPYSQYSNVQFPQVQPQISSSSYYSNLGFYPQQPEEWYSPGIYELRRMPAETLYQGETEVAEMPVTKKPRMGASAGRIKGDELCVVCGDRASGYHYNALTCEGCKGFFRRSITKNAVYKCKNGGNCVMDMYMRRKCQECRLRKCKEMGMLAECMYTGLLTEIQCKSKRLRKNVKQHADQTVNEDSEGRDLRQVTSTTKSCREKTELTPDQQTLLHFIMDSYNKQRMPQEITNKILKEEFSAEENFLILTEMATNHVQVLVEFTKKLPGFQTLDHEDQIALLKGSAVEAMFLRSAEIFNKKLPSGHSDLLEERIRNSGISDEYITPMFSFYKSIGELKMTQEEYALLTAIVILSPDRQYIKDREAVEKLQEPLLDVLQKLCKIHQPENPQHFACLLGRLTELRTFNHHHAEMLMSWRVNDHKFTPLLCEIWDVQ
Androgen receptor (Homo sapiens), sequence (P10275 whole entry, looked up): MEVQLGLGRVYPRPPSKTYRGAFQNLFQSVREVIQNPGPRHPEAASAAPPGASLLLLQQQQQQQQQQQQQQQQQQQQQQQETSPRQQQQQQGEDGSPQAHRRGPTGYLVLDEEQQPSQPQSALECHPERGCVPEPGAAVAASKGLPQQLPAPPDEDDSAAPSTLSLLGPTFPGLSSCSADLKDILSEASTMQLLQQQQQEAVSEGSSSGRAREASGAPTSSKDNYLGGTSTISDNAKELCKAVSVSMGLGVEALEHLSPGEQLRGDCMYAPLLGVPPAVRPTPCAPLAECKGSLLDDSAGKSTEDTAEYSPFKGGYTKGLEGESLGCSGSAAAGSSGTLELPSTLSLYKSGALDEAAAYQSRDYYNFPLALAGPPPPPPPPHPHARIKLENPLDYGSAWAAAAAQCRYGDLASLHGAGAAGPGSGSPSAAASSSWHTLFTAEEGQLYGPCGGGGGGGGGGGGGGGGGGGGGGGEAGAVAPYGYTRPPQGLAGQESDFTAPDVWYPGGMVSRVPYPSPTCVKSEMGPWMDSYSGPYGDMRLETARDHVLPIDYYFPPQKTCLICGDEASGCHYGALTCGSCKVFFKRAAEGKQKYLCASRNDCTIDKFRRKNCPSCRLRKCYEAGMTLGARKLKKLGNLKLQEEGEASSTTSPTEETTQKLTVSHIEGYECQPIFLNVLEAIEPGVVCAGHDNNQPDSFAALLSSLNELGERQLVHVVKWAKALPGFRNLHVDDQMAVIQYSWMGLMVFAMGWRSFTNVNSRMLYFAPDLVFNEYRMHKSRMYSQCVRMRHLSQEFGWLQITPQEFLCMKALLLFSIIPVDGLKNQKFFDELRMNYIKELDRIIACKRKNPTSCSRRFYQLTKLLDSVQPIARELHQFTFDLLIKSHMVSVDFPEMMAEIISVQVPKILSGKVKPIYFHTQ
Cytochrome P450 3A4 (Homo sapiens), sequence (P08684 whole entry, looked up): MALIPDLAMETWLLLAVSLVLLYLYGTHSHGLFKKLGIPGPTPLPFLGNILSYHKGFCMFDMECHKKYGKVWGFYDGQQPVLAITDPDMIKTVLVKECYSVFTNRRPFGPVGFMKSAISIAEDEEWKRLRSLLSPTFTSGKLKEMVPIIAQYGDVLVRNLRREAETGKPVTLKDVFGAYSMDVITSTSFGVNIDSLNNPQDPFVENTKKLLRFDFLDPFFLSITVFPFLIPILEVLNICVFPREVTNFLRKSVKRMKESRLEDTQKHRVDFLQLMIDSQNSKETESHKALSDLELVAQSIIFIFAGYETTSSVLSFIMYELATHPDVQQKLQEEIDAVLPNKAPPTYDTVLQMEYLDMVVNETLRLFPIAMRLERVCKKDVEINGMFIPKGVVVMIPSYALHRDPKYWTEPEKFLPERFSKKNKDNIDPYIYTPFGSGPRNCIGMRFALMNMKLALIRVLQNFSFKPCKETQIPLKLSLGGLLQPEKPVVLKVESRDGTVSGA
Estrogen receptor (Homo sapiens), sequence (P03372 whole entry, looked up): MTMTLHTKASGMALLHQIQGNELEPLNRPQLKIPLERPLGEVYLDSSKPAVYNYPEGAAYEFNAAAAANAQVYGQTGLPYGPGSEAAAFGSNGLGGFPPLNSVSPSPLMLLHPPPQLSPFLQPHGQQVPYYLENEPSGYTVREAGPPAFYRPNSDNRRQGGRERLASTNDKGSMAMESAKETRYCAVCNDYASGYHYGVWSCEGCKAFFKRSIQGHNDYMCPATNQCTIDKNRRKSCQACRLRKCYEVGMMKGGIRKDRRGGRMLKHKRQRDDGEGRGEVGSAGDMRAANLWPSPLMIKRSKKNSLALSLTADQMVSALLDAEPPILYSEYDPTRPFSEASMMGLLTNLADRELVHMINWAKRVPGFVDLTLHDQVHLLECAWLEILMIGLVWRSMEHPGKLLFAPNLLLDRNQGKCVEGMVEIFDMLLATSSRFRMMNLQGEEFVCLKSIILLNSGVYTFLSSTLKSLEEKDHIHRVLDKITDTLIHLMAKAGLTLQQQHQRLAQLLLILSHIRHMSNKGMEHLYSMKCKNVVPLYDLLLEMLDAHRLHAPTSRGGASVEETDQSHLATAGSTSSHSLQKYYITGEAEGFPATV

## CCOP(=S)(OCC)SCCSCC
[1]
  Potency: inactive

## ClCc1ccccn1
[2]
  Potency: inactive

## CCCCCOC(=O)c1ccccc1C(=O)OCCCCC
[1]
  Potency: inactive
[2]
  Potency: inactive
[3]
  Potency: inactive

## ClCCBr
[3]
  Potency: inactive

## C=COC(C)=O
[3]
  Potency: inactive

## CCOS(C)(=O)=O
[4]
  outcome: inactive

## c1ccc(NNc2ccccc2)cc1
[4]
  outcome: inactive
[3]
  Potency: inactive

## O=[N+]([O-])c1ccccc1O
[3]
  Potency: inactive

## Nc1cc(Cl)cc(Cl)c1
[1]
  Potency: inactive
[4]
  outcome: inactive

## CC(C)C#N
[3]
  Potency: inactive

## Cc1ccc2c(c1N)C(=O)c1ccccc1C2=O
[1]
  Potency: inactive
[4]
  outcome: inactive

## Cc1cccc(C)c1N
[2]
  Potency: inactive
[4]
  outcome: inactive

## O=C(O)c1cc(Cl)ccc1Cl
[4]
  outcome: inactive

## O=[N+]([O-])c1c(Cl)c(Cl)c(Cl)c(Cl)c1Cl
[5]
  activation: 15.3% and 4.1%
[6]
  outcome: inactive

## Nc1ccc([N+](=O)[O-])cc1[N+](=O)[O-]
[5]
  activation: -5.64%
[3]
  Potency: inactive

## Cl/C=C/Cl
[2]
  Potency: inactive

## Nc1c(Cl)cc([N+](=O)[O-])cc1Cl
[2]
  Potency: inactive
[5]
  activation: -19.7%
[4]
  outcome: inactive

## Oc1cc(Cl)ccc1Cl
[1]
  Potency: inactive
[3]
  Potency: inactive

## CCCCC(=O)Cl
[4]
  outcome: inactive

## Nc1ccc(Oc2ccc(N)cc2)cc1
[1]
  Potency: inactive
[3]
  Potency: inactive

## CCCCCc1cc(O)cc(O)c1
[1]
  Potency: inactive
[4]
  outcome: inactive
[3]
  Potency: inactive

## CC(C)CC(C)N (stereo not given)
[3]
  Potency: inactive

## FC(Cl)(Cl)Cl
[5]
  activation: 5.32%
[6]
  outcome: inactive
[4]
  outcome: inactive

## N#CC(O)c1ccccc1 (stereo not given)
[4]
  outcome: inactive
[3]
  Potency: inactive

## CN(C)C(=O)Nc1cccc(C(F)(F)F)c1
[3]
  Potency: inactive

## OCCOCCO
[2]
  Potency: inactive
[3]
  Potency: inactive

## C=C(Cl)CCl
[2]
  Potency: inactive
[3]
  Potency: inactive

## CCBr
[2]
  Potency: inactive

## Nc1ccc(Cc2ccc(N)cc2)cc1
[1]
  Potency: inactive
[4]
  outcome: inactive

## COc1cc(-c2ccc(N)c(OC)c2)ccc1N
[1]
  Potency: inactive

## N#CCCC#N
[2]
  Potency: inactive

## CCC(Cl)[N+](=O)[O-] (stereo not given)
[2]
  Potency: inactive
[4]
  outcome: inactive
[3]
  Potency: inactive

## CC(C)Br
[2]
  Potency: inactive
[4]
  outcome: inactive
[3]
  Potency: inactive

## c1ccc(N=NNc2ccccc2)cc1
[2]
  Potency: inactive

## CC(C)(COCC1CO1)COCC1CO1 (stereo not given)
[2]
  Potency: inactive
[4]
  outcome: inactive
[3]
  Potency: inactive

## Nc1cc(Cl)ccc1O
[2]
  Potency: inactive

## CC(C)[N+](=O)[O-]
[4]
  outcome: inactive
[3]
  Potency: inactive

## O=C(O)C(Br)Br
[4]
  outcome: inactive

## C=CC(=O)OCC(C)C
[3]
  Potency: inactive

## O=[N+]([O-])c1cc(Cl)c(Cl)c(Cl)c1
[2]
  Potency: inactive
[4]
  outcome: inactive

## CCCCC(CC)COC(=O)c1ccc(C(=O)OCC(CC)CCCC)c(C(=O)OCC(CC)CCCC)c1 (stereo not given)
[5]
  activation: -4.73%

## CCCCOCC1CO1 (stereo not given)
[2]
  Potency: inactive
[4]
  outcome: inactive

## O=C(O)C(Br)CBr (stereo not given)
[2]
  Potency: inactive

## CN(C)c1ccc(N)cc1
[1]
  Potency: inactive
[2]
  Potency: 31.6 µM [inconclusive] (active)
[5]
  activation: -5.02%

## CCN(N=O)C(N)=O
[2]
  Potency: inactive
[4]
  outcome: inactive

## N#CCc1ccccc1
[2]
  Potency: inactive

## O=[N+]([O-])c1ccccc1CCl
[2]
  Potency: inactive
[4]
  outcome: inactive

## ClCCCCl
[4]
  outcome: inactive

## C=C(Cl)CSC(=S)N(CC)CC
[1]
  Potency: inactive
[4]
  outcome: inactive

## Cc1ccc(N)cc1C
[4]
  outcome: inactive

## CN(C)c1ccc(N(C)C)cc1
[4]
  outcome: inactive

## CCOC(=O)CBr
[4]
  outcome: inactive
[3]
  Potency: inactive

## CN1CSC(=S)N(C)C1
[2]
  Potency: inactive

## C(CCOCC1CO1)COCC1CO1 (stereo not given)
[2]
  Potency: inactive
[4]
  outcome: inactive
